Experimental data taken from PubChem BioAssay AID434973 (Sanford-Burnham Center for Chemical Genomics, 2010).
The campaign covered roughly 330,000 compounds. About 4,900 (1.5%) were called active. For the sample, actives were picked, then their nearest neighbours and some compounds at random. Values without a mark were called inactive.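 Rule for the calls: active = inhibition above about 50% at the single test dose (limit read from the data); inactive = the rest.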

target: Sentrin-specific protease 7 (Homo sapiens) (UniProt Q9BQF6); experiment: blockers of human SENP7 peptidase activity – biochemical, luminescence, uHTS, primary screen (AID 434973); conditions: recombinant SENP7, Z-RLRGG-aminoluciferin luminescence, 40 min; at 5 µM; hits give high values;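 note: plate controls were DMSO with enzyme for no effect and no enzyme buffer wells for full effect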

| SMILES | inhibition |
| --- | --- |
| Cc1ccc(-n2nc3ccc(NC(=O)/C=C/c4ccco4)cc3n2)cc1C | -3.4% |
| O=C(Oc1ccc(-c2nc(-c3ccccn3)no2)cc1)c1ccccc1 | 99.8% (active) |
| COc1ccc(-c2sc3ccccc3c2-c2ccc(OCCN3CCOCC3)cc2)cc1 | -12.1% |
| O=C(Nc1ccccc1)Nc1nc2ccccc2s1 | 66% (active) |
| O=C(O)c1ccc(N=NN2CCOCC2)cc1 | -2.47% |
| Cc1ccc(OCC(=O)N2CCN(S(=O)(=O)c3ccc(Cl)s3)CC2)cc1C | 8.22% |
| CNC(=O)c1sc(NCc2ccccc2OC)nc1C | 6.9% |
| Cc1cc(N/C=C\C(=O)c2ccc(Cl)c(Cl)c2)no1 | 10.2% |
| CC(C)(C)c1ccc(C(=O)NCc2ccco2)cc1 | -16.4% |
| O=C(Nc1cccc(-c2nnc(-c3ccccc3)o2)c1)C1CCCO1 (stereo unspecified) | 1.95% |
| O=C(c1ccc(CS(=O)(=O)c2ccccc2)o1)N1CCN(c2ccccc2)CC1 | -0.219% |
| CCN(C(=O)C1CCCN(c2nc(-c3ccc(OC)cc3)no2)C1)c1ccc(OC)cc1 (stereo unspecified) | -0.167% |
| COC(=O)C1(C)NC(c2ccccc2OC)C2C(=O)N(c3ccccc3)C(=O)C21 (stereo unspecified) | -1.56% |
| CCc1cc(=O)oc2cc(OCC(=O)N3CCCc4ccccc43)ccc12 | -13.1% |
| C1=C(CCNc2ncnc3c2cnn3-c2ccccc2)CCCC1 | 56.6% (active) |
| O=C(CCNS(=O)(=O)c1cccs1)N1CCN(c2ccc(F)cc2)CC1 | -1.51% |
| Cn1nc(-c2ccccc2)c(-c2nc(-c3ccc(Cl)cc3)no2)c1Cl | 1.67% |
| COc1ccc2c(c1OC)C(=O)OC2Nc1nc(-c2ccccc2)cs1 (stereo unspecified) | 1.44% |
| Cc1ccc(C(=O)C(=S)N2CCOCC2)cc1 | -2.91% |
| Cc1ccc(C(=O)Nc2ccc(NC(=O)c3cccs3)cc2)c(C)c1 | -5.29% |
| Cc1ccc(S(=O)(=O)CCC(=O)Nc2nnc(CC(C)C)s2)cc1 | 10.9% |
| CC[N+](C)(CC)CCC[n+]1c(-c2ccccc2)c2cc(N)ccc2c2ccc(N)cc21 | 96.3% (active) |
| Cc1ccc(S(=O)(=O)N2CCN(c3ncnc4ccccc34)CC2)cc1 | 0.743% |
| CCOC(=O)CSc1nnc(-c2ccc([N+](=O)[O-])cc2)o1 | -2.17% |
| Cc1cccc(C)c1Nc1nnc(SCC(=O)Nc2sccc2C#N)s1 | 8.73% |
| COc1ccccc1N=Cc1c(O)c2ccccc2oc1=O | 88% (active) |
